# High-throughput results from PubChem.
# Only some compounds are listed: those with a hit (about 2.2% of all), similar ones and a draw of the others.
# GLP-1R agonist – agonists of human GLP-1 receptor | AID 624172 | 380,000 compounds, 0.007% hits | P43220 | HEK293 GLP-1R CRE-luciferase, luminescence, 4-6 h; cells express a hypersensitive GLP-1R form | Potency, µM (titrated, usually from 45.6 µM), for inactives: at the highest dose activation, actives largely listed as activators; further: potency means the concentration at half of the fitted maximal effect; % of control where 0% means no effect
# Target sequence (P43220 whole entry, looked up): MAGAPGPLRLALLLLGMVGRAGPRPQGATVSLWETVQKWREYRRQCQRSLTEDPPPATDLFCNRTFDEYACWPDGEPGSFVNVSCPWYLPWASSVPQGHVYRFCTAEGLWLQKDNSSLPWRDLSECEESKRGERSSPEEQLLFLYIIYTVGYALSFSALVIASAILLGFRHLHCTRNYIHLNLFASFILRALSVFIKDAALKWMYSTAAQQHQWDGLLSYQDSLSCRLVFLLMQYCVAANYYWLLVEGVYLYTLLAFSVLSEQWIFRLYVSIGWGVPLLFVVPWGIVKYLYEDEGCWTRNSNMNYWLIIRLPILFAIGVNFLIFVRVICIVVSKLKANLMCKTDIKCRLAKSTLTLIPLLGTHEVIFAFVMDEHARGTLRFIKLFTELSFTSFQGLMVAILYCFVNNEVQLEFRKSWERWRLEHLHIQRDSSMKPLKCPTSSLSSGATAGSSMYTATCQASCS
# HEK293 tox – cytotoxic in the GLP-1 receptor inverse agonist counter-screen | HEK293 cAMP-luciferase reporter cells, luminescence, 24 h | Potency, µM (doses to about 38.3 µM), inactives show at the highest dose activity change, negative = inhibition, actives largely listed as inhibitors | 410,000 compounds, 0.13% hits | AID 624418;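 further: loss of luciferase light is scored as toxicity; potency means the concentration at half of the fitted maximal effect; on the % scale 0 is the no-effect control and ±100 the full control effect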
#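 Quantitative HTS format, 1536 wells, 200 cells/uL seeded. Compounds: 23 nL, 24 h, 37 °C. Detection: luciferase reagent, luminescence at 12 min RT; decreased signal taken as cytotoxic.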
# CCT chaperon mod – modulators of cytosolic chaperonin (CCT/TRiC) activity. activity change, % (no concentration beside the values), hits read low. purified chaperonin ATPase assay, HTRF ADP detection, 30 min. 360,000 compounds, 0.3% hits. AID 651819; in the data active means activity change below about -30%; further: on the % scale 0 is the no-effect control and ±100 the full control effect
#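 TRiC (40 or 20 nM final, by batch activity) in 30 mM Tris pH 7.4, 100 mM KCl, 5 mM MgCl2, 1 mM DTT was treated with compound at 76 uM single dose, then 10 uM ATP, 30 min at 37 °C. ADP was read by HTRF Transcreener.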
# uPA surface inh – cell surface uPA generation inhibition; cell surface uPA generation assay, qHTS; Potency, µM (highest dose often 38.3 µM), for the others: at the highest dose activity change, negative = inhibition, actives largely listed as inhibitors; 330,000 compounds, 0.31% hits; AID 540303; active means well fitted inhibition curve with a large enough effect; inconclusive means small, poorly fitted or top-dose-only effect; inactive means no such curve, though single readings can be large or run the other way; tested in mouse RAW 264.7 cells; further: potency means the concentration at half of the fitted maximal effect; on the % scale 0 is the no-effect control and ±100 the full control effect; nearly all actives have a fitted effect of over 55% in size
# MmCpn inh – inhibitors of Methanococcus maripaludis chaperonin TRiC (MmCpn); purified Mm-Cpn ATPase, ADP Transcreener TR-FRET; Potency, µM (titrated, usually from 76.9 µM), for the others: at the top dose activity, negative = inhibition, hits mostly inhibitors; 330,000 compounds, 0.031% hits; further: potency means the concentration at half of the fitted maximal effect; on the % scale 0 is the no-effect control and ±100 the full control effect; nearly all actives have a fitted effect of over 80% in size
#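 Measured: ADP formation by purified Mm-CPN. Conditions: 25 nM protein, 10 uM ATP, Tris pH 7.4 with Mg2+, K+ and DTT, 37°C for 30 min. Detection: Transcreener HTRF after 30 min at room temperature.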
# GLP1R inv ag – GLP-1 receptor (human) inverse agonism; 410,000 compounds, 1.6% hits; Potency, µM (series often up to 38.3 µM), for the others: at the top dose activity change, negative = inhibition, hits mostly inhibitors; HEK293 GLP-1R CRE-luciferase, luminescence, 24 h; GLP-1R form is constitutively active; AID 624417; further: potency means the concentration at half of the fitted maximal effect; on the % scale 0 is the no-effect control and ±100 the full control effect; nearly all actives have a fitted effect of over 55% in size
#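 qHTS in 1536-well format: reporter HEK293 cells expressing constitutive GLP-1R activity in DMEM + 10% Nu serum, 24 hr with compounds at 37 deg C, luminescence read after 12 min with detection reagent.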
# Numbers without * were called inactive; ? = inconclusive; / = no result shown; [ ] = dose if it differs, or a comment. Unless noted, the call rests on the fitted dose curve; in most records, active means well fitted curve in the direction sought with a large enough effect; inconclusive means small, poorly fitted or top-dose-only effect, or another doubt; inactive means no such curve, though single readings can be large; an effect the other way counts as inactive or inconclusive.
SMILES,GLP-1R agonist,HEK293 tox,CCT chaperon mod,uPA surface inh,MmCpn inh,GLP1R inv ag
Cc1ccc(N2C(=O)NC(=O)/C(=C\c3cc(C)n(-c4sc5c(c4C#N)CCCC5)c3C)C2=O)cc1,7.0%,-22.7%,-0.6,0.2%,-4.0%,3.55µM*
CN(C)C1(CNC(=O)c2ccc(NS(=O)(=O)c3ccc(Cl)c(Cl)c3)cc2)CCCCC1,-3.6%,-4.7%,0.7,-6.2%,-0.6%,?
CN1CCN(CCCN2c3ccccc3Sc3ccc(C(F)(F)F)cc32)CC1,-1.3%,?,-1.8,-3.3%,-1.7%[15.4 µM],8.91µM*
O=c1[nH]c(=S)n(CCC2=CCCCC2)c(O)c1C=NC1CCN(Cc2ccccc2)CC1,-14.0%,-1.0%,-0.8,0.4%,1.1%,54.4%
COc1ccc(-c2[nH]ncc2N=Nc2ccccc2)cc1,8.3%,?,0.0,-4.2%,0.1%,-10.7%
C[C@@H](NC(=O)c1nc[nH]c1C(=O)NCc1ccc(CNC(=O)OC(C)(C)C)cc1)c1ccccc1,9.0%,?,0.7,-9.9%,-0.8%,?
CCCCC[C@@H](/C=C/C1C(=O)C=C[C@H]1C/C=C\CCCC(=O)OC)OC(C)=O (stereo partly specified),-8.7%,?,-0.4,?,/,?
Cc1ccc(S(=O)(=O)N2CCC(C(=O)OCc3ccccc3)CC2)cc1C,12.6%,-10.9%,2.0,-1.6%,-0.7%,10µM*
Cc1ccc(-c2n[nH]c3c2C(c2cccs2)N(c2ccc(Cl)cc2)C3=O)cc1 (stereo unspecified),-13.0%,?,/,/,/,7.94µM*
CCOc1cccc(CNCCc2c(C)[nH]c3ccc(OC(F)(F)F)cc23)c1O,-5.8%,?,-0.1,?,2.7%,5.01µM*
c1ccc2c(c1)[IH]c1ccccc1-2,-10.9%,?,1.1,?,/,4.47µM*
COc1cc(CC(C)N)c(OC)cc1C (stereo unspecified),-1.4%[110 µM],/,/,/,/,/
CC(C)(C)OC(=O)NCCCCCNC(=O)c1nc[nH]c1C(=O)NCc1ccc(CNC(=O)OC(C)(C)C)cc1,-8.2%,?,-0.8,?,0.3%,10µM*
Nc1ccc(C#Cc2ccc3c(=O)c4ccccc4oc3c2)cc1,-1.9%,203.9%,-1.7,1.26µM*,-1.3%,8.5%
O=C(c1ccc2c(Cl)c3c(nc2c1)CCCC3)N1CCC(N2CCCCC2)CC1,-2.3%,-18.5%,2.2,10µM*,-1.2%,?
Cc1cccc(C(O)c2ncc(-c3ccccc3Cl)[nH]2)c1C (stereo unspecified),-3.2%,5.0%,-0.2,/,/,?
CN1C(=O)C(=Cc2ccccc2OCCOc2ccc([N+](=O)[O-])cc2)C(=O)N(C)C1=O,11.6%,-29.1%,-2.4,-6.2%,-8.7%,?
CCOC(=O)[C@]12Cc3cc(C)ccc3[C@H]1N(Cc1ccccc1)C(=O)c1ccccc12,-1.3%,1.3%,1.5,?,/,?
Oc1ccccc1/C=N/NP(=S)(c1ccccc1)c1ccccc1,7.2%,-4.7%,-0.9,4.7%,0.0%,?
Cc1ccc(NC(=O)CN(C)C(=O)Cn2ncc(Cl)c(Cl)c2=O)cc1,-29.8%,?,-2.0,?,-6.2%,?
Cc1c(Cl)cccc1NC(=O)c1oc2ccc(S(=O)(=O)N3CCC4(CC3)OCCO4)cc2c1C,/,-13.6%,/,/,/,?
O=c1c2ccccc2nc(-c2ccccc2Cl)n1-c1cccc(O)c1,-0.8%,-4.7%,-2.2,7.9%,-0.4%,0.891µM*
C/C(=N\NC(=O)c1cc(-c2cccnc2)nc2ccccc12)c1ccc(O)cc1O,15.3%,25.5%,-10.4,11.2µM*,0.7%,-19.5%
O=c1[nH]c2ccccc2n1C1CCN(Cc2ccc(-c3nc4ccc(F)cc4nc3-c3ccccc3)cc2)CC1,-3.1%,?,-0.4,/,/,4.47µM*
CN(C)C1(CNC(=O)Nc2ccc(Cl)c(Cl)c2)CCCCC1,-3.5%,?,0.3,3.9%,4.6%,3.98µM*
SMILES,GLP-1R agonist,HEK293 tox,CCT chaperon mod,uPA surface inh,MmCpn inh,GLP1R inv ag
COOCC1(C(=O)OC)C[C@H](c2ccc(OC)cc2)N(Cc2ccccc2OC)[C@@H]1c1ccccc1C (stereo partly specified),/,-8.0%,/,/,/,?
C[C@@H]1CCCCO[C@H](CN(C)Cc2ccccc2)[C@@H](C)CN([C@H](C)CO)C(=O)c2cc(NC(=O)c3ccccc3)ccc2O1,-7.0%,-28.0%,1.0,/,/,?
C[C@@H]1C[C@@H]([C@H](O)CC2CC(=O)NC(=O)C2)C(=O)[C@@H](C)C1,-19.0%,-37.6%,-0.8,0.501µM*,0.3%,0.794µM*
COc1cc(C(=O)NCCSc2c(-c3ccccc3)[nH]c3ccccc23)cc(OC)c1OC,/,1.6%,/,/,/,?
CN(C)CCc1c[nH]c2cccc(O)c12,3.3%[96 µM],/,/,/,/,/
COC(=O)c1cc(=O)n(-c2ccc(F)cc2)c(=Nc2ccc(F)cc2)s1,-5.7%,?,0.1,?,0.5%,4.47µM*
CCOC(=O)C1=C(Cn2cnc3ccccc32)NC(=O)NC1c1cc(C)ccc1C (stereo unspecified),-6.4%,11.2µM*,-1.4,-6.4%,0.0%,?
CC(Oc1ccc(Br)cc1)C(=O)N(Cc1nc(-c2ccccc2)no1)C(C)C (stereo unspecified),/,2.6%,/,/,/,?
Cc1cccc(NC(=O)c2oc3ccccc3c2NC(=O)c2cc(=O)c3cc(Cl)ccc3o2)c1,/,62.9%,/,/,/,2.6%
Cc1ccc(C(=O)Nc2nc3ccccc3n2CCN2CCCC2)cc1,-18.9%,?,-7.6,-4.0%,0.2%,?
CCOP(=O)(C#CC(C)(C)C)C(C)(O)c1ccccc1 (stereo unspecified),-19.7%,-18.1%,1.6,1.6%,-2.5%,-0.8%
CC(C)CCn1c(N)c(C(=O)OCC2CCCO2)c2nc3ccccc3nc21 (stereo unspecified),0.3%,253.7%,-6.7,5.8%,-7.4%,3.98µM*
NC(Cc1ccc(Oc2cc(I)c(O)c(I)c2)c(I)c1)C(=O)O (stereo unspecified),-3.8%,/,/,/,/,/
CN(CCc1ccccc1)Cc1c[nH]c2ccccc12,4.2%,-3.0%,-2.3,2.24µM*,1.4%,?
O=C(C1CCN(S(=O)(=O)c2ccc(Br)s2)CC1)N1CCN(c2cccc(C(F)(F)F)c2)CC1,/,-2.9%,/,/,/,?
C=C1CC2(CC(c3ccccc3)OC(c3ccccc3)C2)OC1=O (stereo unspecified),-5.5%,?,-3.2,-4.5%,/,?
COc1cccc(-c2sc3ccccc3c2-c2ccc(OCCN(C)C)cc2)c1,-7.3%,?,-1.9,?,-13.1%,?
CN(CC(=O)Nc1cccc(F)c1)CC(=O)Nc1cccc(S(=O)(=O)N(C)c2ccccc2)c1,-7.7%,?,0.6,-6.5%,/,?
COc1ccc(Cn2c(O)c(/C=N/NC(=O)c3ccncc3)c(=O)[nH]c2=O)cc1,0.2%,22.5%,0.6,5.2%,0.5%,-9.9%
CCc1ccc(NC(=O)c2ccc(F)c(S(=O)(=O)N3CCc4ccccc4C3)c2)cc1,/,-8.3%,/,/,/,8.91µM*
